An excerpt weighted towards active compounds, which were near 1.5% of everything screened.
APE1 inh = inhibitors of human APE1 endonuclease | P27695 | recombinant APE1, TAMRA/BHQ-2 abasic DNA cleavage fluorescence | Potency, µM (titrated, usually from 65.8 µM), for inactives: at the top dose activity change, negative = inhibition, actives largely listed as inhibitors | 350,000 compounds, 0.35% hits | AID 2517;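 note: potency is the fitted concentration of half-maximal effect; plate controls were vehicle for no effect and reference inhibitor for full effect; nearly all actives have a fitted effect of over 55% in size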
Target sequence (P27695 whole entry, looked up): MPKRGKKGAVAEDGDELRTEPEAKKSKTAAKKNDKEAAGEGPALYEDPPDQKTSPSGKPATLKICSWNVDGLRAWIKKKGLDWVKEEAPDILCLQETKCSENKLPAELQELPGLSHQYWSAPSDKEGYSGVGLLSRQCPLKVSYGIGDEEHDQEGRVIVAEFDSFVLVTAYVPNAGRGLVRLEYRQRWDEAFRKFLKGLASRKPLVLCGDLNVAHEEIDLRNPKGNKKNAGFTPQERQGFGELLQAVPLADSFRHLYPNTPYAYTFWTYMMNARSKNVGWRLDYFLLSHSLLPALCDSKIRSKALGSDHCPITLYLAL
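Compound pre-exposure to 0.75 nM APE1, 15 min at ambient temperature. Reaction initiated with 50 nM TAMRA/BHQ-2 THF substrate, read immediately in kinetic mode, 525 nm excitation, 598 nm emission.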
GCN5L2 inh = GCN5L2 (KAT2A) acetyltransferase inhibition; Q92830; GCN5L2 HAT assay, ThioGlo1 CoA-SH fluorescence; Potency, µM (highest dose often 58.9 µM), for inactives: top-dose activity change, negative = inhibition, actives largely listed as inhibitors; 390,000 compounds, 0.21% hits; AID 504327; note: potency is the fitted concentration of half-maximal effect
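GCN5L2 (20 nM) in 50mM HEPES pH 7.5, 0.1mM EDTA, 0.01% Tween-20 preincubated 15 min with compounds at room temperature. Reaction started with H3(1-25) 75uM, acetyl-CoA 70uM, ThioGlo1 50uM; CoA-thiol fluorescence (Ex340/Em540) read at 0 and 20 min.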
BLM helicase inh = inhibitors of human Bloom syndrome helicase BLM; AID 2528; P54132; Potency, µM (highest dose often 56.1 µM), for inactives: at the highest dose activity change, negative = inhibition, actives largely listed as inhibitors; 350,000 compounds, 0.2% hits; recombinant BLM DNA unwinding, fluorescence dequenching;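 note: potency is the fitted concentration of half-maximal effect; plate controls were vehicle for no effect and no enzyme for full effect; nearly all actives have a fitted effect of over 35% in size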
RECQ1 helicase = RECQ1 (human) helicase inhibition | 240,000 compounds, 0.54% hits | Potency, µM (doses to about 57.3 µM), inactives show top-dose activity, negative = inhibition, usual class: inhibitors | RECQ1 DNA unwinding, red fluorescence kinetic read;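 note: potency is the fitted concentration of half-maximal effect; plate controls were vehicle for no effect and no enzyme for full effect; nearly all actives have a fitted effect of over 30% in size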
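RECQ1T1 50 nM; forked duplex (20 bp + 30-nt ss tails) 200 nM, ATP 2 mM final; pH 8.0, 2 mM MgCl2, 2.5 ug/ml poly(dI-dC); 15 min compound preincubation; discontinuous kinetic read over 2 h at RT.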
PI5P4Ka inh = inhibitors of human PI5P4K alpha; P48426; PI5P4Kalpha enzyme, ADP-Glo luminescence, 60 min; stronger effect = lower value; max response, %; 330,000 compounds, 1.2% hits; AID 652105; active = max response of -50% or lower; inconclusive = between -30% and -50%; inactive = -30% or higher; note: value at the top dose of about 77 µM
Target sequence (P48426 whole entry, looked up): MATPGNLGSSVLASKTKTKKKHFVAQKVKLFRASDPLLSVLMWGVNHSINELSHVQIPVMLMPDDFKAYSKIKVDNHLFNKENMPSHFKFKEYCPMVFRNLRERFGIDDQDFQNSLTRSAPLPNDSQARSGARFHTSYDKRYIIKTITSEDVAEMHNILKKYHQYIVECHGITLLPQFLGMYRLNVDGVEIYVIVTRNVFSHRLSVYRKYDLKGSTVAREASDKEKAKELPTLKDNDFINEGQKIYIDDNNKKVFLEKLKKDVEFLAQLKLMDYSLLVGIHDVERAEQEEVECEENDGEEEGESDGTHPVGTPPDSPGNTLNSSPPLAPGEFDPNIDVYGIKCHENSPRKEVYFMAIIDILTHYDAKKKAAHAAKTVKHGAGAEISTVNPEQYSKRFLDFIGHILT
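Human PI5P4Kalpha with substrate in 0.038 M HEPES pH 7.4, 0.28 mM EGTA, 0.1% CHAPS, 5% DMSO; reaction started with 5 microM ATP (final), 60 min at room temperature. ADP formed read by ADP-Glo luminescence.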
FEN1 inh = inhibitors of human flap endonuclease 1; P39748; Recombinant FEN1 flap cleavage, fluorescence, 15 min; Potency, µM (series often up to 114 µM), for inactives: top-dose activity change, negative = inhibition, usual class: inhibitors; 390,000 compounds, 0.35% hits; AID 588795; note: potency is the fitted concentration of half-maximal effect; nearly all actives have a fitted effect of over 65% in size
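Quantitative HTS format: each compound was titrated, incubated with 10 nM nuclease for 15 min at room temperature, then challenged with flap substrate at 50 nM final. Signal change over 15 min gave concentration–effect curves.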
* = called active by the depositor; i = inactive; ? = inconclusive; · = no result given; ! = not confirmed by another sample; [ ] = dose if it differs, or a comment. Unless noted, calls come from the whole dose curve; as a rule, active = well fitted curve in the direction sought with a large enough effect; inconclusive = small, poorly fitted or top-dose-only effect, or another doubt; inactive = no such curve, though single readings can be large; an effect the other way counts as inactive or inconclusive. Unless noted, % is set by controls: 0 for no effect and ±100 for the full control effect.

SMILES	APE1 inh	GCN5L2 inh	BLM helicase inh	RECQ1 helicase	PI5P4Ka inh	FEN1 inh
CC(=O)O[C@H]1C[C@H](O[C@H]2[C@@H](O)C[C@H](O[C@H]3[C@@H](O)C[C@H](O[C@H]4CC[C@@]5(C)[C@H](CC[C@@H]6[C@@H]5C[C@@H](O)[C@]5(C)[C@@H](C7=CC(=O)OC7)CC[C@]65O)C4)O[C@@H]3C)O[C@@H]2C)O[C@H](C)[C@H]1O[C@@H]1O[C@H](CO)[C@@H](O)[C@H](O)[C@H]1O	3%	·	·	·	·	·
CN(C)c1ccc(/C=C2\C(=O)NC(=O)N(CCc3ccc(F)cc3)C2=O)cc1	1%	-8%	-4%	i	-82*	-6%
Clc1nc(Cl)nc(Nc2ccccc2Cl)n1	3%	·	·	-6%	·	·
COc1ccccc1N1C(=O)NC(=O)/C(=C/c2ccc3c4c(cccc24)CC3)C1=O	-1%	-32%	-4%	-5%	-58*	10%
COc1ccc(C[C@H]2c3cc(OC)c(OC)cc3CCN2C)cc1OC	2%[21 µM]	8.9µM*	-4%[21.4 µM]	-11%[25.9 µM]	·	·
Cc1ccc(/C=C2\C(=O)NC(=S)N(c3ccc(F)cc3)C2=O)o1	45%	?	-4%	·	-59*	?
CN(C)c1ccc(/C=C/C=C/c2sc3ccccc3[n+]2C)cc1	-11%	-1%	-6%	61%	-13	?
C/C=C(\C)C(=O)N[C@@H](c1ccccc1)[C@@H](O)C(=O)O[C@H]1C[C@@]2(O)[C@@H](OC(=O)c3ccccc3)C3[C@](C)(C(=O)[C@H](OC(C)=O)C(=C1C)C2(C)C)[C@@H](O)C[C@H]1OC[C@@]31OC(C)=O (some centres not stated)	7%	-2%	-2%	-13%	-3	-1%
CC1=C2C(=O)C3C(CC=C4C[C@@H](O)CC[C@@]43C)[C@@H]2CC[C@]12O[C@@H]1C[C@H](C)CN[C@H]1C2C (some centres not stated)	-2%	31%	-7%	-22%	·	·
CC(=O)O[C@H]1C(=O)[C@@]2(C)C([C@H](OC(=O)c3ccccc3)[C@]3(O)C[C@H](OC(=O)[C@H](O)[C@@H](NC(=O)c4ccccc4)c4ccccc4)C(C)=C1C3(C)C)[C@]1(OC(C)=O)CO[C@@H]1C[C@@H]2OC(=O)[C@H](C)NC(=O)c1ccc(-c2c3ccc(=O)cc-3oc3cc(O)ccc23)c(C(=O)O)c1 (some centres not stated)	3.2µM*	?	3.2µM*	3.2µM*	·	·
COc1ccc(N2C(=O)/C(=C/c3cccs3)C(=O)NC2=S)cc1	-4%	-11%	0%	14%	-96*	-4%
O=C1NC(=S)N(c2ccc(F)cc2)C(=O)/C1=C/c1ccccc1O	9%	4%	0%	·	-1	17%
COc1ccc(C=C2C(=O)NC(=S)NC2=O)cc1OC	·	·	·	·	-50*	16%
O=C1NC(=O)N(c2ccccc2)C(=O)/C1=C/c1coc2ccc(O)cc2c1=O	4%	1%	-11%	2%	-66*	-2%
COc1ccc(/C=C/C=C2C(=O)NC(=S)NC2=O)cc1	·	·	·	·	-50*	?
CCN1C(=O)C(=C2C=C(C)N(Cc3ccco3)C(C)=C2)C(=O)N(CC)C1=S	-3%	-6%	-5%	-3%	0	-10%
CCCCCCCCCCCCCCCC[n+]1ccccc1	-1%	10%	95%	9%	-13	79µM*
O=Cc1ccc(Cl)cc1Cl	-2%	·	·	-11%	·	·
C=CC(C)=O	5%	·	·	1%	·	·
O=C1/C(=C/c2ccc(N(CCCl)CCCl)cc2)Cc2ccccc21	·	·	·	·	·	-16%
COCCN1C(=O)NC(=O)/C(=C\c2ccc(F)cc2)C1=O	?	-5%	-2%	i	-24	16%
COc1ccccc1/C=C1\C(=O)NC(=S)N(c2ccccc2)C1=O	55%	-8%	-2%	·	-55*	13%
C=CCN1C(=O)NC(=O)/C(=C\c2ccc(-c3ccccc3[N+](=O)[O-])o2)C1=O	-8%	-11%	-4%	-3%	-53*	?
ClC(Cl)=C(Cl)Cl	5%	·	·	3%	·	·
CC(=O)N1CCN(c2ccc(OCC3CO[C@@](Cn4ccnc4)(c4ccc(Cl)cc4Cl)O3)cc2)CC1 (some centres not stated)	-2%	-2%	0%	i	·	·
SMILES	APE1 inh	GCN5L2 inh	BLM helicase inh	RECQ1 helicase	PI5P4Ka inh	FEN1 inh
O=C1NC(=O)C(=Cc2ccc(N3CCN(C(=O)c4ccccc4)CC3)c([N+](=O)[O-])c2)C(=O)N1	8%	-11%	4%	0%	-62*	-24%
NC1C=CC=C(C(=O)O)C1 (configuration not stated)	13µM*!	?	·	-13%	-7	3%
Cc1cccc(C)c1O	31%	·	·	-3%	·	·
CC(=O)Nc1c2sscc-2n(C)c1=O	17%	-6%	0%	i	·	·
C=C(C)C#N	-3%	·	·	-1%	·	·
C=C(Cl)Cl	2%	·	·	-3%	·	·
C=CCn1c(O)c(/C=C2/C=CC=N2)c(=O)[nH]c1=O	-3%	0%	0%	11µM*	-15	-15%
O=C(O)c1cccc2c1NC(C(=O)O)C1CC(Sc3ccccc3[N+](=O)[O-])C(Cl)C21 (configuration not stated)	3%	?	?	3%	-67*	45µM*
CC(C)=CCCC1(C)C=Cc2c(O)c3c(c(CC=C(C)C)c2O1)OC12C(=CC4CC1C(C)(C)OC2(C/C=C(/C)C(=O)O)C4O)C3=O (configuration not stated)	1%	13µM*	22µM*	-11%	·	·
COc1cc(/C=C/C(=O)c2c(O)n(CCc3ccccc3)c(=O)[nH]c2=O)ccc1O	-5%	-7%	-4%	-17%	-65*	?
Cc1occc1C(=O)Nc1ccccc1	-7%	10%	0%	-8%	·	·
C=C(C)[C@@H]1CC[C@]2(C(=O)O)CC[C@]3(C)[C@H](CCC4[C@@]5(C)CC[C@H](O)C(C)(C)[C@@H]5CC[C@]43C)[C@@H]12 (some centres not stated)	6%	4%	·	i	·	·
N#CC1=C(N)Oc2c(c(=O)oc3ccccc23)C1c1ccncc1 (configuration not stated)	14%	2%	-1%	1%	·	-4%
O=C1NC(=O)C(=Cc2ccc3ccccc3c2)C(=O)N1	-3%	-3%	-1%	i	-79*	?
O=C(O)c1cc(Oc2ccc([N+](=O)[O-])cc2)cc(Oc2ccc([N+](=O)[O-])cc2)c1	-5%	?	-3%	-11%	·	·
N#CC1=C(N)Oc2c(c(=O)sc3ccccc23)C1c1cccnc1 (configuration not stated)	?	-5%	-6%	-5%	-63*	-6%
CO/N=C(\C(=O)N[C@@H]1C(=O)N2C(C(=O)O)=C(CSc3nc(=O)c(O)nn3C)CS[C@H]12)c1csc(N)n1	14µM*	·	·	·	·	·
CC[C@H](C)[C@H](NC(=O)[C@H](CCCN=C(N)N)NC(=O)[C@H](CCCN=C(N)N)NC(=O)[C@H](CC(C)C)NC(=O)[C@H](Cc1ccccc1)NC(=O)CNC(=O)CNC(=O)[C@@H](N)Cc1ccc(O)cc1)C(=O)O	-8%	1%	·	i	·	·
Oc1ccc(/C=N/NP(=S)(c2ccccc2)c2ccccc2)c(O)c1O	?	-9%	-23%	-13%	-51*	?
CC(C)CC(=O)NC(Oc1ccc(Cl)cc1)C(Cl)(Cl)Cl (configuration not stated)	-6%	0.71µM*	-7%	-13%	7	0%
O=C1NC(=O)N(c2ccc(Cl)cc2)C(=O)/C1=C/c1coc2ccc(O)cc2c1=O	?	-2%	-9%	?	-58*	-19%
COc1ccc(/C=C2\C(=O)NC(=O)N(Cc3ccccc3)C2=O)c(OC)c1OC	3%	6%	-7%	i	-29	?
O=C1NC(=O)N(c2ccc(F)cc2)C(=O)/C1=C/c1ccc(N2CCOCC2)cc1	0%	-6%	-11%	i	-20	1%
CCOc1cc(C=C2C(=O)NC(=S)NC2=O)ccc1O	·	·	·	·	-77*	-15%
O=C1NC(=O)N(c2ccccc2)C(=O)/C1=C/c1ccoc1	?	1%	-8%	-22%	?	?
O=C1NC(=S)N(Cc2ccco2)C(=O)/C1=C\c1cccs1	3.5µM*	8.9µM*	28µM*	7.1µM*	·	·

Bioassay records: PubChem, National Center for Advancing Translational Sciences (NCATS)
